The results in this text go back to PubChem BioAssay.

The test system of test [1] is Human papillomavirus type 1a protein E7 (residues 44-93). Description: small molecules binding HPV E7 44-93 – biochemical, small-molecule microarray, residues 44-93, 635 nm fluorescence, primary screen (AID 1108).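 Also: E7 fragment applied at 1 µg/mL in TBST for 1 h at 4 C; score combines spot fluorescence with its signal to noise ratio.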 The conditions noted are these: fluorescence 635 nm, higher = more signal.
The nature of test [2]: hepatitis C replication reporter changes, two-sided – Huh7 cells, luciferase reporter, HCV replication inhibitor project, primary screen (AID 1109).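 Also: huh7 hepatoma cells harbouring a luciferase neomycin HCV replicon reporter; luciferase luminescence as measure of HCV replicon replication; test concentration not given here.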 The conditions noted are these: Huh7 HCV replicon luciferase reporter, 48 h; higher = more signal.
Test [3] deals with Left-right determination factor 2 (Homo sapiens) (UniProt O00292). Description: small molecules binding LEFTY2 protein – biochemical, small-molecule microarray, 635 nm fluorescence scan, primary screen (AID 1110). The conditions noted are these: higher = more signal.
The target of test [4] is Calmodulin-1 (Homo sapiens) (UniProt P0DP23). Put plainly: small molecules binding calmodulin-1 with EGTA – biochemical, small-molecule microarray, Cy5-labelled CALM1, profiling panel (AID 1111).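 Also: labelled calmodulin applied in Tris saline Tween buffer holding calcium plus EGTA and DTT.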 The conditions noted are these: Cy5-CALM1 binding fluorescence, higher = more signal.
Test [5] has the same target. Put plainly: small molecules binding Ca-loaded calmodulin-1 – biochemical, small-molecule microarray, Cy5-labelled CALM1, plus calcium, artefact control for SMM control-protein annotation, profiling panel (AID 1112).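 Also: score merges spot fluorescence with signal to noise from triplicate slides.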 The settings on record: Cy5-CALM1 binding fluorescence, higher = more signal.
Test [6] can be described thus: probe aWnt5a binding to arrayed compounds – biochemical, biotinylated probe, 635/667 nm fluorescence, primary screen (AID 1113).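 Also: score merges 667 nm fluorescence intensity with signal-to-noise per printed feature.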 The conditions noted are these: small-molecule microarray, higher = more signal.
A short description of test [7]: probe aShh binding to arrayed compounds – biochemical, biotinylated probe, 635/667 nm fluorescence, primary screen (AID 1114).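 Also: probe is biotin-labelled aShh protein from a stem cell growth factor screen; measures binding of labelled protein to compounds printed on the slide; score merges feature fluorescence at 667 nm with signal-to-noise.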 The settings on record: small-molecule microarray, higher = more signal.
A short description of test [8]: probe aNog binding to arrayed compounds – biochemical, biotinylated probe, 635/667 nm fluorescence, primary screen (AID 1115).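 Also: probe is biotinylated aNog protein used at 0.15 µg/mL for 1 h at 4 C; z-score combines 667 nm fluorescence of each spot with its signal to noise.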 The settings on record: small-molecule microarray, higher = more signal.
In test [9] the target is Torsin-1A-interacting protein 1 (Homo sapiens) (UniProt Q5JTV8). Put plainly: compound microarray binding of lysate hLAP1 – cell lysate, small-molecule microarray, COS7 lysate, 635/667 nm fluorescence, primary screen (AID 1116). The conditions noted are these: 635 nm fluorescence, higher = more signal.
The target of test [10] is Alpha-bungarotoxin (Bungarus multicinctus) (UniProt P60615). Put plainly: compounds binding labelled alpha-BTX control protein – biochemical, small-molecule microarray, Alexa647 label, 635/667 nm fluorescence, artefact control for SMM control protein annotation, profiling panel (AID 1117). The settings on record: alpha-BTX-A647 binding fluorescence, higher = more signal.
Another test has as its target Albumin (Bos taurus) (UniProt P02769). Description: compounds binding labelled BSA control protein – biochemical, small-molecule microarray, Alexa647 label, 635/667 nm fluorescence, artefact control for SMM control protein annotation, profiling panel (AID 1118).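 Also: score merges 667 nm emission intensity and signal-to-noise per printed compound spot.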 The settings on record: BSA-A647 binding, fluorescence 635 nm, higher = more signal.
Test [11] can be described thus: probe aXIP binding to arrayed compounds – biochemical, NeuroSMM set, 635/667 nm fluorescence, primary screen (AID 1119).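 Also: probe is the protein aXip251-270 applied at 1 µg/mL to compound-printed slides; binding of probe to printed compounds measured as 667 nm fluorescence plus signal to noise.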 The settings on record: small-molecule microarray, higher = more signal, called active from +8 up or from −8 down.
Test [12] in a line: probe aNOTCH3 binding on compound microarray – biochemical, small-molecule microarray, 635/667 nm fluorescence, primary screen (AID 1120).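 Also: probe is a biotin-tagged antibody raised against NOTCH3 rather than NOTCH3 protein; score merges spot fluorescence near 667 nm with spot signal to noise.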 The conditions noted are these: higher = more signal.
A short description of test [13]: probe aNOTCH2 binding on compound microarray – biochemical, small-molecule microarray, 635/667 nm fluorescence, primary screen (AID 1121).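 Also: score merges feature fluorescence read at 667 nm with its signal to noise.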 The settings on record: higher = more signal.
The target in test [14] is Carbonic anhydrase 2 (Homo sapiens) (UniProt P00918). Put plainly: compounds binding carbonic anhydrase 2 – biochemical, small-molecule microarray, Alexa647-labelled CAII, profiling panel (AID 1122). The conditions noted are these: CAII-A647 binding fluorescence, higher = more signal.
Test [15] can be described thus: COS7 lysate on small-molecule microarray, probe aHis, 635 nm (AID 1123).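 Also: z-score combines 667nm fluorescence intensity with signal-to-noise per printed compound spot.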 The conditions noted are these: COS7 cell lysate, fluorescence, higher = more signal.
Test [16] in a line: probe aLAP1 signal on lysate-treated microarray – cell lysate, small-molecule microarray, COS7 lysate, primary screen (AID 1124).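 Also: lysate comes from COS7 cells expressing LAP1 and is applied at 0.3 µg/mL; score merges spot fluorescence near 667 nm with signal-to-noise over triplicate slides.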 The conditions noted are these: probe aLAP1, fluorescence, higher = more signal.
A further test concerns Sam68 (KHDRBS1). Put plainly: compounds binding KHDRBS1 protein – biochemical, small-molecule microarray, 635 nm fluorescence, primary screen (AID 1125).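 Also: score merges 667 nm channel intensity with signal to noise over triplicate slides.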 The settings on record: higher = more signal.
Test [17] has as its system Chordin-like protein 2 (CHRDL2). Description: compounds binding chordin-like 2 – biochemical, small-molecule microarray, 635 nm fluorescence, primary screen (AID 1126).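 Also: printed compound slides probed with Chrdl2 protein at 4 µg/mL for 1 h at 4 C; score merges 667 nm emission intensity with signal to noise over three replicate slides.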 The conditions noted are these: fluorescence 635 nm, higher = more signal.
In test [18] the target is Concanavalin-A (Canavalia ensiformis) (UniProt P02866). Description: compounds binding concanavalin A lectin – biochemical, small-molecule microarray, Alexa647 label, 635 nm, artefact control for SMM control protein annotation, primary screen (AID 1127).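 Also: z combines 667 nm emission intensity with signal-to-noise across three replicate slides.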 The conditions noted are these: ConA-A647 binding fluorescence, higher = more signal.

Activity calls are given as the source filed them.

Chain of Torsin-1A-interacting protein 1 (Homo sapiens) (Q5JTV8 whole entry, looked up): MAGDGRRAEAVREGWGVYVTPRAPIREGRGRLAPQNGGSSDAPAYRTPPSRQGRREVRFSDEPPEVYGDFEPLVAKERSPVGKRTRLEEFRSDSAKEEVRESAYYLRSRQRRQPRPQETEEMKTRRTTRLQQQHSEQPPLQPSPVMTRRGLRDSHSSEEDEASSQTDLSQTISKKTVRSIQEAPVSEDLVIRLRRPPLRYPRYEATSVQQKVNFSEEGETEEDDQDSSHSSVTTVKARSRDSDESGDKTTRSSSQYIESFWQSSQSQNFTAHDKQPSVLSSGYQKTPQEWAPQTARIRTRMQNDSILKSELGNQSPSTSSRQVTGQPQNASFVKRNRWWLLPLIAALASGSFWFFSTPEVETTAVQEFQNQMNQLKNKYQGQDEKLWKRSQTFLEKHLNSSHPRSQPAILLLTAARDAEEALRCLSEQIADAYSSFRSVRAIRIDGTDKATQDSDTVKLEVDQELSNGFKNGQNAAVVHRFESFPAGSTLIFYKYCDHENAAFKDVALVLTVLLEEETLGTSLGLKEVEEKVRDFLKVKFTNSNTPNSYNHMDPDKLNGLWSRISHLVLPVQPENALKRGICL
Chain of Left-right determination factor 2 (Homo sapiens) (O00292 whole entry, looked up): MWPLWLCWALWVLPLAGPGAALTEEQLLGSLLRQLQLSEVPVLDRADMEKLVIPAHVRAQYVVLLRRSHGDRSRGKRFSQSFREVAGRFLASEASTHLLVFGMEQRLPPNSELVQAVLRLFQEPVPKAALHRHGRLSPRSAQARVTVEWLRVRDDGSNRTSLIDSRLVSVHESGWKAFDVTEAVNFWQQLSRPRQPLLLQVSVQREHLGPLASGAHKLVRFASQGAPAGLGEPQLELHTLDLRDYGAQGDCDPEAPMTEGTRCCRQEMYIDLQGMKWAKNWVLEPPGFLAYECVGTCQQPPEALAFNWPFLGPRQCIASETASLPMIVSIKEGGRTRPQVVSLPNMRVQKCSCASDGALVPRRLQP
Chain of Alpha-bungarotoxin (Bungarus multicinctus) (P60615 whole entry, looked up): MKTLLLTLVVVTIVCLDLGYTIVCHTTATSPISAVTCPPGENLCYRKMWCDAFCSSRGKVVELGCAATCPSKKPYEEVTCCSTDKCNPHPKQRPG
Chain of Albumin (Bos taurus) (P02769 whole entry, looked up): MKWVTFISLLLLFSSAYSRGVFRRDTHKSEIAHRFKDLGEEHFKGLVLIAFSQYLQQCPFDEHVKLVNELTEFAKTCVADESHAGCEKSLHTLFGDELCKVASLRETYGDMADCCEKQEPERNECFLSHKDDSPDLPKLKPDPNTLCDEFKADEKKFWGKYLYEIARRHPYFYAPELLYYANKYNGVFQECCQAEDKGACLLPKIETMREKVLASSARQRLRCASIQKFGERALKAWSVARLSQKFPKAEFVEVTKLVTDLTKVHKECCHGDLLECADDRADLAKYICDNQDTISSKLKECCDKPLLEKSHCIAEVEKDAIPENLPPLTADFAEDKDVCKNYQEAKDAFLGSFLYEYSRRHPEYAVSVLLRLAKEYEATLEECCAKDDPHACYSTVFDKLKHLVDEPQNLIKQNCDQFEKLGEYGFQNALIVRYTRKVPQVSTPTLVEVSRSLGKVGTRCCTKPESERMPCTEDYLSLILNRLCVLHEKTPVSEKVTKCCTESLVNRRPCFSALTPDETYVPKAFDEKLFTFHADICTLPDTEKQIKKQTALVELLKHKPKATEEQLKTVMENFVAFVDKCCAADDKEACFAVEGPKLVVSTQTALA
Chain of Concanavalin-A (Canavalia ensiformis) (P02866 whole entry, looked up): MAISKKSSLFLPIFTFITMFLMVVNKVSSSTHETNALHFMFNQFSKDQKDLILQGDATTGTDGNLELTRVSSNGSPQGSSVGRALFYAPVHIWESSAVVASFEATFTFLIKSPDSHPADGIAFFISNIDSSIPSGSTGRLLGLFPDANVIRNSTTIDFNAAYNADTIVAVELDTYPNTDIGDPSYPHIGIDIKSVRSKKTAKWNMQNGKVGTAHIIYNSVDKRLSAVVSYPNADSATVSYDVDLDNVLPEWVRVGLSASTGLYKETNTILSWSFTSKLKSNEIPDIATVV

Take `C#CCNCc1ccccc1`: the composite z-score in [1] was 0.297; in test [3] it was 0.689; in test [4], -0.389; in test [5], -0.163; in [6], -0.213; in [7], -0.291. The composite z-score in [8] was -0.213; in [9], 0.195; in [10], 0.34; with Albumin (Bos taurus), -0.172; in test [12], -0.201; in test [13] it was -0.117. For the same molecule, the composite z-score is -0.0848 in test [14]; -0.0833 in test [15]; 0.149 in [16]; 0.44 in the test with Sam68 (KHDRBS1); 0.128 in test [17]; 0.159 in test [18]. Further, the z-score in [2] is 0.141. For the same molecule, the composite Z-score in test [11] was 0.204 (inactive).

Consider `O=C1C2C=CC(C(O)C=Cc3ccc([N+](=O)[O-])cc3)N(n3cnnc3)C2C(=O)N1Cc1ccccc1` (stereo not given), for which the composite z-score was 1.34 in test [1]; -0.368 in test [3]; 0.596 in [4]; -0.143 in test [5]; 0.0633 in [6]; -0.0035 in test [7]. Moreover, the composite z-score in test [8] is 0.977; in test [9] it was 0.832; in test [10], 1.39; in the test with Albumin (Bos taurus) it was 0.235; in [12] it was 0.177; in [13], 0.02. Also, the composite z-score in [14] worked out at 0.66; in test [15] it was 1.38; in test [16] it was 1.04; in the test with Sam68 (KHDRBS1) it was 1.19; in test [17] it was 0.682; in test [18], 0.876. Besides, the z-score in [2] was -0.93. Also, the composite Z-score in test [11] was 0.263 (inactive).

With `COc1ccc(C(=O)Nc2ccc(CN3C(=O)[C@]4(O[C@H](CC(=O)N5CCC[C@H]5CO)[C@@H]([Si](C)(C)c5ccc(OC)cc5)[C@@H]4C)c4ccccc43)cc2)cc1`, the composite z-score in [1] is 1.4; in test [3], 0.471; in test [4], 0.453; in test [5], -0.171; in [6], -0.0445; in test [7], 0.0639. Also, the composite z-score in test [8] is 0.116; in [9], 1.08; in [10], 0.748; with Albumin (Bos taurus) it was -0.398; in test [12], 0.218; in [13], -0.0681. Also, the composite z-score in [14] amounted to 0.298; in test [15], 1.72; in test [16], 0.394; with Sam68 (KHDRBS1) it was 1.29; in test [17], 0.666; in test [18], 0.884. Further, the z-score in test [2] is -3.86. The composite Z-score in test [11] was 0.0524 (inactive).

On to `O=C1OCCC=C[C@H]2OC34C=CCN(CCN5CCOCC5)C(=O)[C@H]3N(CCCCCO)C(=O)[C@@H]4C12` (stereo not given in full), for which the composite z-score in test [1] was 0.57; in [3], -0.529; in [4], 0.667; in [5] it was -0.836; in test [6], -0.147; in test [7], -0.237. Also, the composite z-score in test [8] was -0.103; in test [9], 2.24; in [10], 1.88; in the test with Albumin (Bos taurus), 0.953; in [12], -0.152; in test [13], -0.203. The composite z-score is 0.848 in test [14]; 2.4 in [15]; 1.48 in [16]; 0.913 in the test with Sam68 (KHDRBS1); 0.355 in test [17]; 0.935 in test [18]. The z-score in test [2] was 0.305. Besides, in [11], the composite Z-score was -0.88 (inactive).

With `O=C1NC(=O)C2C1C=CC(C(O)c1ccc(I)cc1)N2Nc1ccc(Cl)cc1Cl` (stereo not given), the composite z-score in [1] was 1.36; in test [3] it was -0.562; in test [4], 1.84; in [5], 0.99; in test [6], -0.0236; in [7], -0.0056. Also, the composite z-score in test [8] turned out to be 1.66; in test [9] it was 1.05; in test [10], 1.1; with Albumin (Bos taurus), 0.99; in [12], 0.387; in test [13], 0.127. In addition, the composite z-score is 0.404 in test [14]; 1.61 in test [15]; 0.943 in test [16]; 1.22 in the test with Sam68 (KHDRBS1); -0.776 in test [17]; 1.09 in test [18]. In [2], this molecule displayed a z-score of -0.644. Further, in test [11], the composite Z-score is -0.234 (inactive).

For `CO[C@H]1O[C@H](CO)[C@@H](OC(=O)Nc2ccc(Oc3ccccc3)cc2)[C@H](OC(=O)Nc2ccc3c(c2)OCO3)[C@@H]1OC(=O)Nc1ccc2c(c1)OCO2`, the composite z-score in test [1] is 0.794; in test [3], 0.627; in test [4], 1.15; in [5], -0.23; in test [6], 0.0374; in [7], 0.246. Moreover, the composite z-score was found to be 0.565 in test [8]; 1.37 in test [9]; 1.26 in test [10]; 0.277 with Albumin (Bos taurus); 0.327 in test [12]; 0.0248 in [13]. For the same molecule, the composite z-score in test [14] is 0.333; in [15], 2.02; in test [16] it was 0.869; with Sam68 (KHDRBS1), 1.3; in test [17] it was 0.335; in [18], 1.18. Besides, the z-score in test [2] worked out at 0.166. Also, the composite Z-score in test [11] was 1.29 (inactive).
